PubChem BioAssay (NCATS)
Inconclusive results are not listed. Active and inactive are the calls of the source. Calls follow the shape of the dose curve; as a rule, active = well fitted inhibition curve with a large enough effect; inconclusive = small, poorly fitted or top-dose-only effect; inactive = flat fitted curve, though single readings scatter.

Tested on: CRL-7250
Assay: qHTS assay to identify novel small-molecules to repurpose for Merkel cell carcinoma treatment (AID 1296009); also: nearly all actives have a fitted effect of over 60% in size
Conditions: MCC and control cell lines, CellTiter-Glo viability, 72 h; series mostly up to 92 µM; activity change, negative = cytotoxicity: at the top concentration
Method in brief: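 72 hr, 37 degree celsius; NPC 8-pt / MIPE 11-pt dose response; compound pinned in DMSO; CellTiter-Glo, 10 min RT, luminescence; normalized to no-cell and DMSO controls.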

Structure (SMILES) | outcome
CC[C@H](C)[C@H](NC(=O)[C@H](Cc1ccc(O)cc1)NC(=O)[C@@H](N)C(C)C)C(=O)N[C@@H](Cc1cnc[nH]1)C(=O)N1CCC[C@H]1C(=O)N[C@@H](Cc1ccccc1)C(=O)O | inactive [at 4.96 µM]
C[C@@H]1O[C@@H](O[C@H]2[C@H](O[C@H]3[C@H](O[C@H]4CC[C@@]5(CO)C(CC[C@]6(C)C5CC=C5C7CC(C)(C)C[C@@H](O)[C@]7(C)CC[C@]56C)C4(C)C)O[C@H](C(=O)O)[C@@H](O)[C@@H]3O)OC[C@@H](O)[C@@H]2O)[C@H](O)[C@H](O)[C@H]1O (some centres not stated) | inactive [at 9.27 µM]
COc1cc(C2Oc3c(OC)cc(CCCO)cc3C2CO)ccc1O (configuration not stated) | inactive
CC1(C)CC[C@]2(C(=O)O)CC[C@]3(C)C(=CCC4[C@@]5(C)CC[C@H](O)C(C)(C)C5CC[C@]43C)C2C1 (some centres not stated) | inactive [at 17.4 µM]
CC(C)(Oc1ccc(-c2nc3cc(Cl)ccc3s2)cc1)C(=O)O | inactive
CC(C)[C@](O)(c1ccc2cc(OC(F)F)c(OC(F)F)cc2c1)c1cn[nH]n1 | inactive
CC(C/C=C/C(C)(C)O)C1CCC(C)(O)C(O)C1 (configuration not stated) | inactive
CC1(C)NC2N(C1=O)c1ccccc1C2(O)CC(C(=O)O)n1cnc2ccccc2c1=O (configuration not stated) | inactive [at 17.4 µM]
NC(=O)c1ccc(F)c2c1C[C@@H](N(C1CCC1)C1CCC1)CO2 | inactive
O=C(O)c1cc(-c2c(-c3ccccc3)nn3ccccc23)n[nH]c1=O | inactive
C[C@H](C(=O)NC1CCCC1)N(C(=O)Cn1nnc(-c2ccc3c(c2)OCO3)n1)C1CCCCC1 | inactive
CCc1nnc(NS(=O)(=O)c2ccc(NC(=S)NC(=O)/C=C/c3ccc(F)cc3)cc2)s1 | inactive
CC(=O)OC1CC(C(C)(C)O)OC2CCC3(C)OC4=C(C(=O)C=C5C(C)C(OC(C)=O)C6(C)C(C)OC546)C(O)C3C12C (configuration not stated) | inactive [at 17.4 µM]
COc1ccc(CNCc2cccc3ccccc23)cc1 | inactive
Cc1oc(S(=O)(=O)N2CCCCC2)cc1NC(=O)Nc1ccccc1 | inactive
CC(C)C1NC(=O)C2CCCN2C1=O (configuration not stated) | inactive

Structure (SMILES) | outcome
COc1cc2ncnc(Nc3ccc(O)cc3)c2cc1OC | inactive
C[C@]12CCC(=O)C=C1[C@@H](O)C[C@@H]1[C@@H]2[C@@H](O)C[C@@]2(C)[C@H]1CC[C@]2(O)C(=O)CO | inactive
CC(C)C1C(OC(=O)/C=C/c2ccccc2)CC2(C)OC2CCC2(C)OC2C1O (configuration not stated) | inactive
CN(C)c1ccc(C2O[C@@H](c3ccccc3)C[C@H](c3ccccc3)O2)cc1 (some centres not stated) | inactive
CCCCc1c(-c2ccc(OC)cc2)[nH]c2nccnc12 | inactive
C[C@H](/C=C/[C@@]1(O)[C@H](C)CC(=O)CC1(C)C)O[C@@H]1O[C@H](CO[C@@H]2OC[C@@H](O)[C@H](O)[C@H]2O)[C@@H](O)[C@H](O)[C@H]1O | inactive [at 17.4 µM]
O=C(O[C@H]1[C@@H]2C[C@@H]3OC[C@@](O)([C@H]2[C@H](O[C@@H]2O[C@H](CO)[C@@H](O)[C@H](O)[C@H]2O)O3)[C@@H]1O)c1ccccc1 | inactive [at 17.4 µM]
C[C@@H]1O[C@@H](O[C@@H]2[C@@H](O)[C@H](O[C@H]3CC[C@@]4(C)C(CC[C@]5(C)C4CC=C4[C@@H]6CC(C)(C)CC[C@]6(C(=O)O[C@@H]6O[C@H](CO)[C@@H](O)[C@H](O)[C@H]6O)CC[C@]45C)C3(C)C)O[C@H](C(=O)O)[C@H]2O)[C@H](O)[C@H](O)[C@H]1O (some centres not stated) | inactive [at 9.27 µM]
N#CC1C(=O)N=C(c2cc(Cl)ccc2O)C=C1c1cc(OCc2ccccc2)cc(OCc2ccccc2)c1 (configuration not stated) | inactive
CC/C=C\CC1C(CC(=O)O)CCC1OC1OC(CO)C(O)C(O)C1O (configuration not stated) | inactive
C[C@H]1[C@H](C)CC[C@]2(C(=O)O)CC[C@]3(C(=O)O)C(=CCC4[C@@]5(C)CC[C@H](O[C@@H]6O[C@@H](C)[C@H](O)[C@@H](O)[C@H]6O)C(C)(C)C5CC[C@]43C)[C@H]12 (some centres not stated) | inactive [at 17.4 µM]
CC/C=C\CCO[C@@H]1O[C@H](CO[C@@H]2OC[C@H](O)[C@H](O)[C@H]2O)[C@@H](O)[C@H](O)[C@H]1O | inactive
OCC1OC(Oc2cc(O)cc(/C=C/c3ccc(OC4OC(CO)C(O)C(O)C4O)cc3O)c2)C(O)C(O)C1O (configuration not stated) | inactive [at 17.4 µM]
CC12CC(c3ccoc3)OC(=O)C1CCC1(C)C2CCC(O)C1(C)O (configuration not stated) | inactive
COC1C=C(C)C(O)(CO)C2(C)CCCC(C)(C)C12 (configuration not stated) | inactive
C=C[C@H]1[C@H](O[C@@H]2O[C@H](CO[C@@H]3OC[C@](O)(CO)[C@H]3O)[C@@H](O)[C@H](O)[C@H]2O)OC=C2C(=O)OCC[C@H]21 | inactive [at 17.4 µM]
